Results: PubChem BioAssay (NCATS)
Results filed as inconclusive are left out. The source made the active and inactive calls. The call rests on the fitted dose curve; in most records, active means well fitted curve in the direction sought with a large enough effect; inconclusive means small, poorly fitted or top-dose-only effect, or another doubt; inactive means no such curve, though single readings can be large; an effect the other way counts as inactive or inconclusive.

How the values were obtained:
NIH3T3 = assay: qHTS assay to identify novel small-molecules to repurpose for Merkel cell carcinoma treatment (AID 1296009); details: MCC and control cell lines, CellTiter-Glo viability, 72 h; at 44.8 µM (top of the series) unless noted; further: nearly all actives have a fitted effect of over 60% in size
Summary of the method: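 Cell viability, measured as CellTiter-Glo luminescence, was normalized between DMSO and no-cell wells. The cells had been exposed to 8- or 11-point compound dilutions for 72 hr at 37 degree celsius.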

C33A = assay: Primary qHTS to identify gynecologic anti-cancer compounds using libraries of approved drugs and bioactive compounds (AID 1345084); details: Gynecologic cancer cell panel viability, ATPlite luminescence, 48 h; series mostly up to 57.5 µM; further: on the % scale 0 is the no-effect control and ±100 the full control effect; nearly all actives have a fitted effect of over 55% in size
Summary of the method: (§1)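 Five-point cytotoxicity, 48 h drug exposure at 37 C, 5% CO2, on cells seeded 16 h beforehand. ATP content read by ATPlite luminescence.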

CAOV3 = assay: as above; details: Gynecologic cancer cell panel viability, ATPlite luminescence, 48 h; series mostly up to 57.5 µM
Summary of the method: as §1

CASKI = assay: as above; details: Gynecologic cancer cell panel viability, ATPlite luminescence, 48 h; series mostly up to 57.5 µM
Summary of the method: as §1

Es-2 = assay: as above; details: Gynecologic cancer cell panel viability, ATPlite luminescence, 48 h; series mostly up to 57.5 µM
Summary of the method: as §1

HeLa = assay: as above; details: Gynecologic cancer cell panel viability, ATPlite luminescence, 48 h; series mostly up to 57.5 µM
Summary of the method: as §1

Hek293T = assay: as above; details: Gynecologic cancer cell panel viability, ATPlite luminescence, 48 h, control line for the selectivity index; series mostly up to 57.5 µM
Summary of the method: as §1

JEG-3 = assay: as above; details: Gynecologic cancer cell panel viability, ATPlite luminescence, 48 h; series mostly up to 57.5 µM
Summary of the method: as §1

CC1(C)CC[C@]2(C(=O)O[C@@H]3O[C@H](CO[C@@H]4O[C@H](CO)[C@@H](O)[C@H](O)[C@H]4O)[C@@H](O)[C@H](O[C@@H]4O[C@H](CO)[C@@H](O)[C@H](O)[C@H]4O)[C@H]3O)CC[C@]3(C)C(=CCC4[C@@]5(C)CC[C@H](O[C@@H]6OC[C@@H](O)[C@H](O)[C@H]6O)[C@@](C)(C(=O)O)C5CC[C@]43C)[C@@H]2C1 (stereo partly specified)
inactive: outcome (NIH3T3) inactive [at 9.27 µM] | activity change, negative = cytotoxicity (C33A) 0.217% [at 11.6 µM] | activity change, negative = cytotoxicity (CAOV3) 15.5% [at 11.6 µM] | activity change, negative = cytotoxicity (CASKI) 9.7% [at 11.6 µM] | activity change, negative = cytotoxicity (Es-2) -1.43% [at 11.6 µM] | activity change, negative = cytotoxicity (HeLa) 13.2% [at 11.6 µM] | activity change, negative = cytotoxicity (Hek293T) 2.76% [at 11.6 µM] | activity change, negative = cytotoxicity (JEG-3) 2.05% [at 11.6 µM]

COc1ccc(-n2c(=O)[nH]c3cc(C(=O)NCc4ccc(Cl)cc4)sc3c2=O)nc1OC
inactive: outcome (NIH3T3) | Potency (C33A) | Potency (CAOV3) | outcome (CASKI) | Potency (Es-2) | Potency (HeLa) | Potency (Hek293T) | Potency (JEG-3)

COc1ccc(/C=C/C(=O)O[C@@H]2[C@@H](OC(C)=O)[C@@H](OC(C)=O)[C@H](O[C@H]3[C@@H]4C=CO[C@@H](O[C@@H]5O[C@H](CO)[C@@H](O)[C@H](O)[C@H]5O)[C@@H]4[C@@]4(CO)O[C@@H]34)O[C@H]2C)cc1
inactive: outcome (NIH3T3) inactive [at 17.4 µM] | Potency (C33A) | Potency (CAOV3) | outcome (CASKI) | Potency (Es-2) | Potency (HeLa) | Potency (Hek293T) | Potency (JEG-3)

CC(=O)OCC1OC(O[C@H]2CC[C@]34C[C@]35CC(O)[C@]3(C)[C@@H]([C@H](C)CC/C=C(\C)C(=O)O)C(O)C[C@@]3(C)C5CC[C@H]4C2(C)C)C(O)C(O)C1OC1OCC(O)C(O)C1O (stereo partly specified)
inactive: outcome (NIH3T3) inactive [at 9.27 µM] | activity change, negative = cytotoxicity (C33A) -4.66% [at 11.6 µM] | activity change, negative = cytotoxicity (CAOV3) -5.98% [at 11.6 µM] | activity change, negative = cytotoxicity (CASKI) -12.9% [at 11.6 µM] | activity change, negative = cytotoxicity (Es-2) -0.425% [at 11.6 µM] | activity change, negative = cytotoxicity (HeLa) 6.1% [at 11.6 µM] | activity change, negative = cytotoxicity (Hek293T) -4.45% [at 11.6 µM] | activity change, negative = cytotoxicity (JEG-3) -9.54% [at 11.6 µM]

CCOC(=O)C(CCc1ccccc1)NC(C)C(=O)N1Cc2ccccc2CC1C(=O)O (stereo unspecified)
inactive: outcome (NIH3T3) | Potency (C33A) | Potency (CAOV3) | outcome (CASKI) | Potency (Es-2) | Potency (HeLa) | Potency (Hek293T) | Potency (JEG-3)

COc1cc(/C=C/C(=O)O[C@@H]2C[C@@](O)(C(=O)O)C[C@@H](O)[C@@H]2O)ccc1O
inactive: outcome (NIH3T3) | Potency (C33A) | Potency (CAOV3) | outcome (CASKI) | Potency (Es-2) | Potency (HeLa) | Potency (Hek293T) | Potency (JEG-3)

O=C(/C=C/c1ccc(O)cc1)O[C@@H]1C[C@@](O)(C(=O)O)C[C@@H](O)[C@@H]1O
inactive: outcome (NIH3T3) | Potency (C33A) | Potency (CAOV3) | outcome (CASKI) | Potency (Es-2) | Potency (HeLa) | Potency (Hek293T) | Potency (JEG-3)

CC(=O)OC1C(C)C2C(OC3OC(CO)C(O)C(O)C3O)OC=C(C(=O)O)C2C1OC(=O)c1ccccc1 (stereo unspecified)
inactive: outcome (NIH3T3) inactive [at 17.4 µM] | Potency (C33A) | Potency (CAOV3) | outcome (CASKI) | Potency (Es-2) | Potency (HeLa) | Potency (Hek293T) | Potency (JEG-3)

CC[C@@H](Nc1c(Nc2cccc(C(=O)N(C)C)c2O)c(=O)c1=O)c1ccc(C)o1
inactive: outcome (NIH3T3) | Potency (C33A) | Potency (CAOV3) | outcome (CASKI) | Potency (Es-2) | Potency (HeLa) | Potency (Hek293T) | Potency (JEG-3)

COc1ccc(CCC(=O)c2c(O)cc(O[C@@H]3O[C@H](CO)[C@@H](O)[C@H](O)[C@H]3O[C@@H]3O[C@@H](C)[C@H](O)[C@@H](O)[C@H]3O)cc2O)cc1O
inactive: outcome (NIH3T3) | Potency (C33A) | Potency (CAOV3) | outcome (CASKI) | Potency (Es-2) | Potency (HeLa) | Potency (Hek293T) | Potency (JEG-3)

CCCNCCOc1ccc(NC(=O)c2c[nH]c3c2C(=O)CCC3)cc1F
inactive: outcome (NIH3T3) | Potency (C33A) | Potency (CAOV3) | outcome (CASKI) | Potency (Es-2) | Potency (HeLa) | Potency (Hek293T) | Potency (JEG-3)

COc1cc(/C=C/C(=O)O[C@H]2[C@H](O)[C@@H](CO)O[C@@]2(CO)O[C@H]2O[C@H](CO)[C@@H](O)[C@H](O)[C@H]2O)cc(OC)c1O
inactive: outcome (NIH3T3) inactive [at 17.4 µM] | Potency (C33A) | Potency (CAOV3) | outcome (CASKI) | Potency (Es-2) | Potency (HeLa) | Potency (Hek293T) | Potency (JEG-3)

CC(C)(CC(=O)N1CCCC1)NCC(=O)N1C[C@@H](F)C[C@H]1C#N
inactive: outcome (NIH3T3) | Potency (C33A) | Potency (CAOV3) | outcome (CASKI) | Potency (Es-2) | Potency (HeLa) | Potency (Hek293T) | Potency (JEG-3)

CC1(C)CC[C@]2(C(=O)O)CC[C@]3(C)C(=CCC4[C@@]5(C)CC[C@H](O[C@@H]6O[C@H](C(=O)O)[C@@H](O)[C@H](O)[C@H]6O)C(C)(C)C5CC[C@]43C)C2C1 (stereo partly specified)
inactive: outcome (NIH3T3) inactive [at 17.4 µM] | Potency (C33A) | Potency (CAOV3) | outcome (CASKI) | Potency (Es-2) | Potency (HeLa) | Potency (Hek293T) | Potency (JEG-3)

O=C(/C=C/N1C[C@@H]2C[C@@H]1CN2c1ccccn1)c1ccccc1O
inactive: outcome (NIH3T3) | Potency (C33A) | Potency (CAOV3) | outcome (CASKI) | Potency (Es-2) | Potency (HeLa) | Potency (Hek293T) | Potency (JEG-3)

CC1=CC(=O)CC(C)(C)C1/C=C/C(C)OC1OC(COC2OCC(O)C(O)C2O)C(O)C(O)C1O (stereo unspecified)
inactive: outcome (NIH3T3) inactive [at 17.4 µM] | Potency (C33A) | Potency (CAOV3) | outcome (CASKI) | Potency (Es-2) | Potency (HeLa) | Potency (Hek293T) | Potency (JEG-3)

Cc1ccccc1-c1cc(N2CCN(C)CC2)ncc1N(C)C(=O)C(C)(C)c1cc(C(F)(F)F)cc(C(F)(F)F)c1
inactive: outcome (NIH3T3) | Potency (C33A) | Potency (CAOV3) | outcome (CASKI) | Potency (Es-2) | Potency (HeLa) | Potency (Hek293T) | Potency (JEG-3)
